Laboratory results taken from the supplement of paper PMC6555819.

What was measured:
Experiment in all cases: PBM binding z-score (relative to random genomic background probes); higher = stronger binding; sequences stand for … in GC…GCGATTGACAGCGTAGAATGAAGG
[1] = test system: FXR:RXRa (NR concentration 270 nM, RXRa partner concentration 90 nM)
In short: (§1)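 Ligand-free nuclear receptor dimers were bound for 1 h to custom Agilent 4×180K protein-binding microarrays. Detection used antibodies against each partner (one per run). Binding z-scores rest on regression-normalized fluorescence, with random background probes as the reference.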

[2] = test system: LXRa:RXRa (NR concentration 270 nM, RXRa partner concentration 90 nM)
In short: as §1

[3] = test system: LXRa homodimer (NR concentration 270 nM)
In short: as §1

[4] = test system: LXRb:RXRa (NR concentration 270 nM, RXRa partner concentration 90 nM)
In short: as §1

[5] = test system: LXRb homodimer (NR concentration 270 nM)
In short: as §1

[6] = test system: PPARa:RXRa (NR concentration 270 nM, RXRa partner concentration 90 nM)
In short: as §1

[7] = test system: PPARg:RXRa (NR concentration 180 nM, RXRa partner concentration 90 nM)
In short: as §1

[8] = test system: PPARg:RXRa 270nM:90nM, anti-RXR (NR concentration 270 nM, RXRa partner concentration 90 nM)
In short: as §1

[9] = test system: PPARg:RXRa 30nM:10nM, anti-RXR (NR concentration 30 nM, RXRa partner concentration 10 nM)
In short: as §1

[10] = test system: PPARg:RXRa 90nM:30nM, anti-RXR (NR concentration 90 nM, RXRa partner concentration 30 nM)
In short: as §1

[11] = test system: PPARg:RXRa DBDmut IVT, anti-RXR (DBD mutation: RXRa K156A/R161A, NR concentration 270 nM, RXRa partner concentration 90 nM)
In short: as §1

[12] = test system: PPARg:RXRa IVT, anti-PPARg (NR concentration 270 nM, RXRa partner concentration 90 nM)
In short: as §1

[13] = test system: PPARg DBDmut:RXRa IVT, anti-PPARg (DBD mutation: PPARg1 K132A/R137A, NR concentration 270 nM, RXRa partner concentration 90 nM)
In short: as §1

[14] = test system: PPARg DBDmut IVT, anti-PPARg (DBD mutation: PPARg1 K132A/R137A, NR concentration 270 nM)
In short: as §1

[15] = test system: PPARg homodimer (NR concentration 180 nM)
In short: as §1

[16] = test system: PXR:RXRa (NR concentration 270 nM, RXRa partner concentration 90 nM)
In short: as §1

[17] = test system: PXR homodimer (NR concentration 270 nM)
In short: as §1

[18] = test system: RARa:RXR (NR concentration 270 nM, RXRa partner concentration 90 nM)
In short: as §1

[19] = test system: RARa homodimer (NR concentration 270 nM)
In short: as §1

[20] = test system: RARb:RXRa (NR concentration 270 nM, RXRa partner concentration 90 nM)
In short: as §1

Sequence | PBM binding z-score [1] | PBM binding z-score [2] | PBM binding z-score [3] | PBM binding z-score [4] | PBM binding z-score [5] | PBM binding z-score [6] | PBM binding z-score [7] | PBM binding z-score [8] | PBM binding z-score [9] | PBM binding z-score [10] | PBM binding z-score [11] | PBM binding z-score [12] | PBM binding z-score [13] | PBM binding z-score [14] | PBM binding z-score [15] | PBM binding z-score [16] | PBM binding z-score [17] | PBM binding z-score [18] | PBM binding z-score [19] | PBM binding z-score [20]
CCTAGCAGGCCAATCAGGGTCACTCAAGGCTTGA | 2.6 | 3.39 | -0.0064 | 3.03 | -0.752 | 3.63 | 0.949 | 1.33 | -0.454 | 0.361 | 1.3 | 1.7 | -0.834 | -1.49 | 0.893 | 4.07 | -0.258 | 3.42 | -0.49 | 2.36
GTACCAAGGTGAAGAGGTCGTTGATGAGTAGGCG | 1.67 | 1.32 | 0.0368 | 1.13 | -0.425 | 3 | 1.95 | 2.49 | 0.544 | 1.72 | 1.79 | 2.51 | -0.57 | -0.181 | 1.37 | 2.15 | 0.607 | 2.68 | -0.129 | 2.35
ATCTCTAGGTAAGTCTCAGTTCAGTGAAGAACGC | 0.588 | 0.489 | 0.754 | 0.383 | 1.26 | 0.246 | -0.297 | 0.387 | 0.236 | 0.632 | 1.77 | 1.38 | 1.04 | 1.5 | 1.22 | 1.23 | 2.14 | 0.749 | 1.44 | 0.564
TGTCAAAGTTCAAAGGTAACATAAGTATCCACAC | 7.47 | 6.45 | 4.6 | 5.05 | 2.12 | 6.03 | 8.82 | 7.65 | 5.46 | 7.34 | 0.298 | 4.93 | 1.53 | 2.04 | 3.31 | 5.72 | 4.18 | 6.28 | 1.65 | 5.24
CCATACAGGTGAAAGGTAACTCAGTCTGGTACGC | 0.917 | 0.86 | 0.0219 | 1.34 | 0.147 | 4.47 | 7.97 | 7.64 | 6.75 | 8.48 | 4.44 | 4.52 | 0.453 | 0.514 | 1.27 | 1.12 | 0.206 | 1.99 | 0.894 | 1.44
CCTAGTGGGCCAAAAAGGTCATTGATGCCGATAA | 3.3 | 4.12 | 3.05 | 3.87 | 0.134 | 4.56 | 3.16 | 3.97 | 1.73 | 3.24 | 3.84 | 4.01 | -0.411 | -0.658 | 3.24 | 4.65 | 3.02 | 4.62 | 1.5 | 3.94
TTACCAAGGGGAAGGTCGTTGATCCCTCTGTAGA | 0.907 | 0.734 | -0.259 | 0.976 | -0.862 | 1.38 | 0.79 | 2.13 | 0.461 | 1.52 | -0.147 | 0.449 | -0.647 | -0.525 | -0.13 | 0.711 | -0.0192 | 0.899 | -0.541 | 0.811
TCATATAGGTAAATGCTAGGTGAAAGTCCGATCT | 1.23 | 1.02 | 0.256 | 0.834 | -0.0467 | 1.43 | 1.09 | 2.44 | 3.65 | 3.19 | 3.92 | 2.74 | 1.21 | 1.03 | 0.763 | 0.713 | 0.387 | 1.07 | 1.52 | 0.642
GGAACGAGGGCATTCGAGTTGACAGCATGGCGAT | 1.65 | 1.9 | -0.394 | -0.0362 | -0.953 | 1.34 | 0.875 | 0.675 | -0.547 | -0.0204 | 2.98 | 2.46 | 0.222 | -0.00883 | -0.393 | 3.85 | 1.46 | 0.951 | -0.555 | 1.87
GCATATAGGTAATACAAGGTGAAATTCCGATTGT | 1.74 | 2.2 | 0.342 | 0.712 | -0.117 | 1.67 | 1.51 | 0.952 | 0.515 | 0.795 | 3.71 | 2.81 | 0.826 | 1.54 | 0.323 | 0.55 | 0.0431 | 1.17 | 0.97 | 0.349
CCTTACGTGTCACGAGGTTATAGCACGACGAGCG | 1.42 | 1.62 | 0.447 | 1.29 | 0.663 | 2.43 | 2.05 | 1.6 | 0.219 | 0.814 | 2.43 | 2.16 | 0.0495 | 0.563 | 1.81 | 1.5 | 0.447 | 1.97 | 0.817 | 1.78
TCTAGTTGGACAAAGGTCACACACTCGAAATGCG | 5.55 | 5.75 | 3.58 | 5.38 | 1.83 | 6.21 | 9.82 | 8.72 | 9.32 | 9.4 | 2.65 | 5.02 | 0.884 | 1.01 | 4.09 | 5.7 | 1.81 | 6.59 | 2.98 | 5.11
TGAATGAGGTTAACGATCAGGGAACGTGGCGTCG | 1.98 | 1.82 | -0.477 | 0.806 | -0.194 | 3.2 | 2.41 | 2.48 | 0.951 | 1.83 | 2.53 | 2.98 | 0.909 | 0.129 | 0.132 | 0.809 | -0.38 | 2.15 | -0.0277 | 2.01
CTCGAAAGGTCGTGCTGAGGTGAGTATACCAAAC | 4.89 | 3.82 | 0.000478 | 3.31 | -0.153 | 4.82 | 2.58 | 3.85 | 1.23 | 2.67 | 0.827 | 1.96 | 0.22 | 0.0024 | 1.84 | 3.61 | 0.222 | 4.16 | -0.373 | 3.93
